From the supplement of paper PMC6555819 come the findings set out here.

What all share (experiment): PBM binding z-score (relative to random genomic background probes); higher = stronger binding; sequences stand for … in GC…GCGATTGACAGCGTAGAATGAAGG
Assay [1] deals with FXR:RXRa (NR concentration 270 nM, RXRa partner concentration 90 nM). In short, it runs like this:
(§1)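 Binding z-scores were set against random background probes. The data came from custom Agilent 4×180K protein-binding microarrays carrying double-stranded probes with 34-nt variable regions, incubated 1 h with ligand-free nuclear receptor dimers. Partner-specific antibodies detected binding, and scanned fluorescence was regression-normalized.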

Assay [2] relates to LXRa:RXRa (NR concentration 270 nM, RXRa partner concentration 90 nM). In short, it runs like this:
as §1

The subject of assay [3] is LXRa homodimer (NR concentration 270 nM). In short, it runs like this: as §1
Assay [4] concerns LXRb:RXRa (NR concentration 270 nM, RXRa partner concentration 90 nM). In short, it runs like this: as §1
Assay [5] has as its system LXRb homodimer (NR concentration 270 nM). In short, it runs like this:
as §1

Assay [6] concerns PPARa:RXRa (NR concentration 270 nM, RXRa partner concentration 90 nM). In short, it runs like this:
as §1

In assay [7] the test system is PPARg:RXRa (NR concentration 180 nM, RXRa partner concentration 90 nM). In short, it runs like this: as §1
The subject of assay [8] is PPARg:RXRa 270nM:90nM, anti-RXR (NR concentration 270 nM, RXRa partner concentration 90 nM). In short, it runs like this:
as §1

Assay [9] concerns PPARg:RXRa 30nM:10nM, anti-RXR (NR concentration 30 nM, RXRa partner concentration 10 nM). In short, it runs like this: as §1
In assay [10] the test system is PPARg:RXRa 90nM:30nM, anti-RXR (NR concentration 90 nM, RXRa partner concentration 30 nM). In short, it runs like this: as §1
Assay [11] relates to PPARg:RXRa DBDmut IVT, anti-RXR (DBD mutation: RXRa K156A/R161A, NR concentration 270 nM, RXRa partner concentration 90 nM). In short, it runs like this:
as §1

The subject of assay [12] is PPARg:RXRa IVT, anti-PPARg (NR concentration 270 nM, RXRa partner concentration 90 nM). In short, it runs like this:
as §1

Assay [13] has as its system PPARg DBDmut:RXRa IVT, anti-PPARg (DBD mutation: PPARg1 K132A/R137A, NR concentration 270 nM, RXRa partner concentration 90 nM). In short, it runs like this:
as §1

In assay [14] the test system is PPARg DBDmut IVT, anti-PPARg (DBD mutation: PPARg1 K132A/R137A, NR concentration 270 nM). In short, it runs like this: as §1
The test system of assay [15] is PPARg homodimer (NR concentration 180 nM). In short, it runs like this: as §1
For assay [16], the system named is PXR:RXRa (NR concentration 270 nM, RXRa partner concentration 90 nM). In short, it runs like this: as §1
Assay [17] relates to PXR homodimer (NR concentration 270 nM). In short, it runs like this: as §1
Assay [18] has as its system RARa:RXR (NR concentration 270 nM, RXRa partner concentration 90 nM). In short, it runs like this: as §1
Assay [19] has as its system RARa homodimer (NR concentration 270 nM). In short, it runs like this:
as §1

Assay [20] deals with RARb:RXRa (NR concentration 270 nM, RXRa partner concentration 90 nM). In short, it runs like this: as §1

For CCTATTAGTTGACCATAAGCGCAACCGAAGCTCG, the PBM binding z-score stood at 0.497 in assay [1]; 0.827 in assay [2]; 0.899 in [3]; 1.04 in [4]; 1.41 in assay [5]; 0.528 in assay [6]. Besides, the PBM binding z-score came to 0.326 in assay [7]; 0.456 in [8]; 0.0964 in assay [9]; 0.123 in assay [10]; 0.822 in assay [11]; 0.118 in [12]. The PBM binding z-score was 1.15 in [13]; 0.388 in [14]; 2.28 in assay [15]; 0.436 in assay [16]; 1.11 in assay [17]; 0.706 in [18]. In addition, the PBM binding z-score in assay [19] was found to be 2.45; in [20] it was 0.701.
For the sequence TCATATAGGTAATGGTGAAAGTCGAACGATATGA, the PBM binding z-score in assay [1] was -0.32; in [2], 0.417; in assay [3] it was -0.0652; in [4] it was 0.263; in assay [5], -0.188; in assay [6] it was 1.22. Besides, the PBM binding z-score is 1.43 in assay [7]; 2.42 in [8]; 3.89 in assay [9]; 3.12 in assay [10]; 3.77 in assay [11]; 2.74 in [12]. The PBM binding z-score in [13] was 1.66; in assay [14] it was 1.7; in assay [15], 0.415; in assay [16], 0.253; in assay [17], -0.311; in assay [18] it was 0.342. The PBM binding z-score in assay [19] was found to be 0.0985; in [20], 0.417.
ACAGGCAGGTGAGTGAAGGTAACTCAGCTGGACG: the PBM binding z-score was 0.139 in assay [1]; -0.0924 in assay [2]; -0.455 in assay [3]; -0.499 in assay [4]; -0.66 in assay [5]; 0.119 in assay [6]. In addition, the PBM binding z-score in assay [7] is 0.199; in assay [8], -0.206; in [9], -0.505; in assay [10], -0.636; in assay [11], 0.549; in [12], 0.264. In addition, the PBM binding z-score is -0.867 in assay [13]; -0.655 in assay [14]; -0.302 in assay [15]; -0.384 in assay [16]; -0.354 in assay [17]; -0.019 in [18]. The PBM binding z-score in [19] is -0.662; in assay [20], 0.283.
As to GGAACGAGGGCGAAGTTGATAGCATCTGTCGACG, the PBM binding z-score in assay [1] is -0.55; in [2], -0.447; in assay [3] it was -0.49; in [4], -0.637; in [5], -0.922; in [6], 1.42. The PBM binding z-score in assay [7] was 2.91; in [8], 4.71; in assay [9], 1.93; in assay [10] it was 4.02; in [11], 1.27; in [12], 1.23. The PBM binding z-score in assay [13] was 0.2; in [14], -0.848; in assay [15], 0.0285; in [16], -0.347; in assay [17] it was -0.365; in assay [18], -0.254. The PBM binding z-score in assay [19] is -0.834; in assay [20] it was 0.606.
As to CCAAGCAGGCCAATCTGGGTCACTCAAGGCTTGA, the PBM binding z-score in assay [1] was 0.754; in [2], 1.79; in assay [3], -0.345; in assay [4], 0.979; in assay [5], -1.19; in assay [6], 3.45. The PBM binding z-score stood at 2.46 in [7]; 2.55 in [8]; 0.227 in assay [9]; 1.63 in assay [10]; 4.53 in assay [11]; 4.91 in [12]. Also, the PBM binding z-score in assay [13] is 0.213; in assay [14], -1.24; in assay [15], 0.382; in [16] it was 1.26; in assay [17], -0.284; in assay [18], 1.71. Further, the PBM binding z-score in assay [19] is -1.17; in assay [20], 1.62.
Turning to TCTGCTAGGTCAGTCGGTCAGCTAACGAGCTGCC, the PBM binding z-score in assay [1] was 1.18; in assay [2], 0.763; in [3], -0.313; in assay [4], 0.432; in assay [5] it was 0.0608; in [6], 1.92. The PBM binding z-score in assay [7] was 1.25; in [8], 2.34; in assay [9], 1.11; in assay [10] it was 1.44; in assay [11], 3.05; in assay [12] it was 3.83. The PBM binding z-score is -0.327 in [13]; -0.109 in assay [14]; 0.456 in assay [15]; -0.00116 in assay [16]; -1.21 in [17]; 0.436 in [18]. Also, the PBM binding z-score in assay [19] was -1.08; in assay [20] it was 3.6.
For the sequence TAGCCTAGGTCATGGGCTAGTATACCACGCGAAC, the PBM binding z-score in [1] is 4.37; in assay [2] it was 3.22; in [3] it was -0.104; in [4], 1.86; in assay [5] it was -0.806; in assay [6], 4.16. The PBM binding z-score in [7] was 3.61; in assay [8], 3.3; in [9] it was 0.951; in assay [10], 2.07; in assay [11] it was 1.15; in assay [12], 3.37. Further, the PBM binding z-score in [13] is 0.577; in assay [14], -0.926; in [15], 1.36; in assay [16] it was 1.6; in assay [17], -0.606; in assay [18], 2.74. For the same sequence, the PBM binding z-score in assay [19] was -0.439; in assay [20] it was 3.86.
